For part of these data: Measured potencies and affinities stand elsewhere. Activity calls are given as the source filed them.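 Rule for the calls, unless noted: active = fitted half-maximal concentration within the tested range, moderate curve steepness, significant signal drop, and little compound fluorescence or bead-linkage interference; inactive = the rest.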

Assay [1] addresses Cell division control protein 42 homolog (Homo sapiens) (UniProt P60953). Put plainly: activated mutant Cdc42 GTP-binding inhibitors, dose response, biochemical, multiplex bead flow cytometry, Bodipy-FL-GTP (AID 1333;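 active = fitted half-maximal concentration within the tested dose range, moderate curve steepness, a statistically real signal drop, and little compound fluorescence or tag-binding interference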). A general note: A flow cytometer gives signals particle by particle.
The target is the same in assay [2]. Put plainly: wildtype Cdc42 GTP-binding inhibitors, dose response, biochemical, multiplex bead flow cytometry, Bodipy-FL-GTP (AID 1334). The note with it: bead-based flow cytometry, Bodipy-FL-GTP binding to GST-Cdc42; at 100 µM (top of the series) unless noted.
Assay [3] addresses GTPase HRas (Homo sapiens) (UniProt P01112). As to the kind of experiment: inhibitors of GTP binding to wildtype Ras, dose response, biochemical, multiplex bead flow cytometry (AID 1335;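 active = fitted half-maximal concentration within 10 nM to 100 µM, steepness 0.5 to 2, significant signal drop, low assay interference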). The note with it: bead-based flow cytometry, Bodipy-GTP binding to GST-Ras; at 100 µM (top of the series) unless noted.
Assay [4] has as its system Ras-related protein Rab-7a (dog), GTP binding. Put plainly: Rab7 GTP binding inhibitors, potency, dose response, biochemical, wildtype, multiplex bead flow cytometry (AID 1336; call rule not given here).
The target in assay [5] is Ras-related C3 botulinum toxin substrate 1 (Homo sapiens) (UniProt P63000). Put plainly: wildtype Rac1 GTP binding inhibitors, dose response, biochemical, multiplex bead flow cytometry (AID 1340;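 active = dose curve with midpoint inside tested range, moderate steepness, plateau gap beyond fit error, low compound glow and bead-link interference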). The note with it: GST-Rac1 beads, Bodipy-FL-GTP binding; at 100 µM (top of the series) unless noted.
Assay [6] has as its target GTPase HRas (Homo sapiens) (UniProt P01112). Put plainly: activated Ras mutant GTP binding inhibitors, dose response, biochemical, multiplex bead flow cytometry (AID 1341;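 active = dose-response curve with midpoint inside the tested range, moderate steepness, significant amplitude and little compound fluorescence or bead-attachment interference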;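 note: GST-tagged constitutively activated Ras mutant immobilized on beads and multiplexed with other GTPases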).

GTPase HRas (Homo sapiens), sequence (P01112 whole entry, looked up): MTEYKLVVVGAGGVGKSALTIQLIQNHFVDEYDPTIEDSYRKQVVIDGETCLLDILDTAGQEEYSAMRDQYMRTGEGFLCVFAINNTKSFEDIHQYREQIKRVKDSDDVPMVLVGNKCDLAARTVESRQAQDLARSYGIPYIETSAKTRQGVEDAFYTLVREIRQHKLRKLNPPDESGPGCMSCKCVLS
Cell division control protein 42 homolog (Homo sapiens), sequence (P60953 whole entry, looked up): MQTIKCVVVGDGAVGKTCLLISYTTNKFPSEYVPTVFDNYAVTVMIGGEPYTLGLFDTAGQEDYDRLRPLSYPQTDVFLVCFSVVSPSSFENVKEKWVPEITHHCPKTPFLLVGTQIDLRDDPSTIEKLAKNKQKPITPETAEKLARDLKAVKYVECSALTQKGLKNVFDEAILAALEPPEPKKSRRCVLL

With `COc1cc(/C=N/Nc2ncnc3sc4c(c23)CCC4)ccc1O`, the outcome in assay [1], in assay [4] and in assay [6] was inactive. The molecule further displayed a fluorescence, percent of control (lower = inhibition) in assay [2] of 33.9%. In assay [3], this molecule gave a GTP binding, percent of control of 48.1%. Further, the GTP binding signal, raw median fluorescence (lower = inhibition) (MCF (arbitrary fluorescence units)) in assay [5] came to 126.

For the molecule `Cc1ccccc1OCCn1cc(C(=O)O)c2ccccc21`, the molecule was called inactive in assay [1], in assay [4] and in assay [6]. Moreover, the fluorescence, percent of control (lower = inhibition) in assay [2] was 96.9%. For the same molecule, the GTP binding, percent of control in assay [3] worked out at 131%. In assay [5], this molecule gave a GTP binding signal, raw median fluorescence (lower = inhibition) (MCF (arbitrary fluorescence units)) of 83.8.

`CCCc1cc(NCc2ccccn2)n2c(nc3ccccc32)c1C#N`: the outcome in assay [1], in assay [4] and in assay [6] was inactive. The molecule also registered a fluorescence, percent of control (lower = inhibition) in assay [2] of 30.1%. The GTP binding, percent of control in assay [3] is 68.2%. In assay [5], this molecule showed a GTP binding signal, raw median fluorescence (lower = inhibition) (MCF (arbitrary fluorescence units)) of 167.

With `S=c1[nH]nc(-c2ccc3ccccc3n2)n1-c1ccccc1Cl`, the molecule was called inactive in assay [1], in assay [4] and in assay [6]. The same molecule came in with a fluorescence, percent of control (lower = inhibition) in assay [2] of 45.1%. In addition, in assay [3], the GTP binding, percent of control was found to be 60.2%. The molecule further displayed a GTP binding signal, raw median fluorescence (lower = inhibition) (MCF (arbitrary fluorescence units)) in assay [5] of 165.

Consider `O=C(Nc1cc(S(=O)(=O)Nc2ccccc2Cl)ccc1O)c1sc2cc(Cl)ccc2c1Cl`, for which the molecule was called inactive in assay [1], in assay [4] and in assay [6]. In assay [2], this molecule showed a fluorescence, percent of control (lower = inhibition) of 35.5%. Also, in assay [3], the GTP binding, percent of control is 81.2%. In assay [5], this molecule yielded a GTP binding signal, raw median fluorescence (lower = inhibition) (MCF (arbitrary fluorescence units)) of 248.

As to `COc1ccccc1OCCn1cc(C(=O)O)c2cccc(C)c21`, the result in assay [1], in assay [4] and in assay [6] was inactive. In addition, the fluorescence, percent of control (lower = inhibition) in assay [2] stood at 50.6%. In assay [3], this molecule came in with a GTP binding, percent of control of 200%. The GTP binding signal, raw median fluorescence (lower = inhibition) (MCF (arbitrary fluorescence units)) in assay [5] was 55.9.

In the case of `Cc1ccc(-c2nnc(-c3ccccc3S(=O)(=O)Cc3ccc(Cl)cc3)o2)cc1`, the call in assay [1], in assay [4] and in assay [6] was inactive. Further, in assay [2], the fluorescence, percent of control (lower = inhibition) is 90.3%. The molecule also came in with a GTP binding, percent of control in assay [3] of 165%. The molecule further displayed a GTP binding signal, raw median fluorescence (lower = inhibition) (MCF (arbitrary fluorescence units)) in assay [5] of 184.

For `Cc1cc(=O)[nH]c2c(N=Nc3ccc(O)cc3)c(N)nn12`, the molecule was classed as inactive in assay [1], in assay [4] and in assay [6]. The molecule also showed a fluorescence, percent of control (lower = inhibition) in assay [2] of 31.3%. For the same molecule, the GTP binding, percent of control in assay [3] worked out at 69.7%. In addition, the GTP binding signal, raw median fluorescence (lower = inhibition) (MCF (arbitrary fluorescence units)) in assay [5] is 161.

For the molecule `COc1cc2c(C)nc3c(c(C)nn3-c3ccccc3)c2cc1OC`, the molecule was called inactive in assay [1], in assay [4] and in assay [6]. For the same molecule, in assay [2], the fluorescence, percent of control (lower = inhibition) worked out at 32.3%. The GTP binding, percent of control in assay [3] was 71.7%. This molecule returned a GTP binding signal, raw median fluorescence (lower = inhibition) (MCF (arbitrary fluorescence units)) in assay [5] of 167.

For the molecule `S=c1[nH]nc(-c2ccco2)n1-c1ccc(Cl)cc1`, the molecule was called inactive in assay [1], in assay [4] and in assay [6]. Moreover, the fluorescence, percent of control (lower = inhibition) in assay [2] came out at 28.4%. The molecule also displayed a GTP binding, percent of control in assay [3] of 67.6%. This molecule came in with a GTP binding signal, raw median fluorescence (lower = inhibition) (MCF (arbitrary fluorescence units)) in assay [5] of 209.

On to `O=C(NCCc1c[nH]c2ccccc12)c1cccc(S(=O)(=O)Nc2ccccc2Cl)c1`, for which the call in assay [1], in assay [4] and in assay [6] was inactive. In addition, in assay [2], the fluorescence, percent of control (lower = inhibition) was 32.1%. This molecule also yielded a GTP binding, percent of control in assay [3] of 71.4%. The GTP binding signal, raw median fluorescence (lower = inhibition) (MCF (arbitrary fluorescence units)) in assay [5] turned out to be 175.

In the case of `N#C/C(=C/c1ccc(-c2cc(C(=O)O)cc(C(=O)O)c2)o1)c1nc2ccccc2s1`, the molecule was classed as inactive in assay [1], in assay [4] and in assay [6]. Besides, the fluorescence, percent of control (lower = inhibition) in assay [2] stood at 27%. This molecule also had a GTP binding, percent of control in assay [3] of 66.4%. The GTP binding signal, raw median fluorescence (lower = inhibition) (MCF (arbitrary fluorescence units)) in assay [5] came out at 110.

For the molecule `CCOc1cccc(/C(O)=C2/C(=O)C(=O)N(CCOC)C2c2ccncc2)c1` (stereo not given), the outcome in assay [1], in assay [4] and in assay [6] was inactive. Besides, the fluorescence, percent of control (lower = inhibition) in assay [2] is 46.9%. In assay [3], the GTP binding, percent of control came to 57.7%. Moreover, in assay [5], the GTP binding signal, raw median fluorescence (lower = inhibition) (MCF (arbitrary fluorescence units)) was determined as 0.

With `CCN1C(=O)C(CC(=O)Nc2ccc(F)cc2)N(CCc2ccc(OC)cc2)C1=S` (stereo not given), the call in assay [1], in assay [4] and in assay [6] was inactive. This molecule also showed a fluorescence, percent of control (lower = inhibition) in assay [2] of 33.8%. Further, the GTP binding, percent of control in assay [3] is 78.6%. For the same molecule, the GTP binding signal, raw median fluorescence (lower = inhibition) (MCF (arbitrary fluorescence units)) in assay [5] stood at 239.

For the molecule `Cn1nc(C(F)(F)F)c(/C=N/OC(=O)c2ccccc2)c1SCc1ccc(Cl)cc1`, the molecule was called inactive in assay [1], in assay [4] and in assay [6]. The fluorescence, percent of control (lower = inhibition) in assay [2] was found to be 98.8%. The molecule also registered a GTP binding, percent of control in assay [3] of 181%. In addition, in assay [5], the GTP binding signal, raw median fluorescence (lower = inhibition) (MCF (arbitrary fluorescence units)) came to 175.

Source of the values: PubChem BioAssay.
